# Assay results taken from PMC5540273 (PLoS ONE, 2017).
# “And” between values parts separate entries of the source, which are not always exact repeats. Identical values can stand only once. Like-named read-outs stand apart in the source and are kept apart here.
# Key:
# Settings in all cases: concentration: 1 μM, replicates: in singlicate, n = 1
# PKMYT1 = test system: PKMYT1
# PKN1 = test system: PKN1
# PKN2 = test system: PKN2
# PLK1 = test system: PLK1
# PLK2 = test system: PLK2
# PLK3 = test system: PLK3
# PLK4 = test system: PLK4
# PRKCD = test system: PRKCD
# PRKCE = test system: PRKCE
# PRKCH = test system: PRKCH
# PRKCI = test system: PRKCI
# PRKCQ = test system: PRKCQ
# PRKD1 = test system: PRKD1
# PRKD2 = test system: PRKD2
# PRKD3 = test system: PRKD3
# PRKG1 = test system: PRKG1
# PRKG2 = test system: PRKG2
# PRKR = test system: T1, PRKR
# T1 construct: gene EIF2AK2
# PRKX = test system: PRKX
# PRP4 = test system: PRP4
# 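Further: KINOMEscan kinase panel screen.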
structure (smiles),measurement,setting,value
Cc1nnc(-c2ccc3occ(-c4ccc(C(C)O)cc4)c3c2)o1 (stereo not drawn),%Inh,PKMYT1,0%
same,%Inh,PKN1,0%
same,%Inh,PKN2,0%
same,%Inh,PLK1,2%
same,%Inh,PLK2,0%
same,%Inh,PLK3,0%
same,%Inh,PLK4,21%
same,%Inh,PRKCD,11%
same,%Inh,PRKCE,0%
same,%Inh,PRKCH,0%
same,%Inh,PRKCI,12%
same,%Inh,PRKCQ,5%
same,%Inh,PRKD1,11%
same,%Inh,PRKD2,20%
same,%Inh,PRKD3,0%
same,%Inh,PRKG1,10%
same,%Inh,PRKG2,34%
same,%Inh,PRKR,0%
same,%Inh,PRKX,0%
same,%Inh,PRP4,0%
Fc1ccc(-c2nn3c(OCC(F)(F)F)cccc3c2-c2ccncc2)cc1 [GW514784],%Inh,PKMYT1,0%
same,%Inh,PKN1,0%
same,%Inh,PKN2,0%
same,%Inh,PLK1,0%
same,%Inh,PLK2,0%
same,%Inh,PLK3,0%
same,%Inh,PLK4,0%
same,%Inh,PRKCD,0%
same,%Inh,PRKCE,14%
same,%Inh,PRKCH,13%
same,%Inh,PRKCI,25%
same,%Inh,PRKCQ,12%
same,%Inh,PRKD1,27%
same,%Inh,PRKD2,7%
same,%Inh,PRKD3,0%
same,%Inh,PRKG1,14%
same,%Inh,PRKG2,7%
same,%Inh,PRKR,0%
same,%Inh,PRKX,3%
same,%Inh,PRP4,34%
CNc1ncnc2[nH]ncc12 [SKF-18355],%Inh,PKMYT1,1%
same,%Inh,PKN1,0%
same,%Inh,PKN2,2%
same,%Inh,PLK1,31%
same,%Inh,PLK2,12%
same,%Inh,PLK3,23%
same,%Inh,PLK4,6%
same,%Inh,PRKCD,0%
same,%Inh,PRKCE,12%
same,%Inh,PRKCH,0%
same,%Inh,PRKCI,0%
same,%Inh,PRKCQ,0%
same,%Inh,PRKD1,0%
same,%Inh,PRKD2,0%
same,%Inh,PRKD3,0%
same,%Inh,PRKG1,0%
same,%Inh,PRKG2,0%
same,%Inh,PRKR,0%
same,%Inh,PRKX,0%
same,%Inh,PRP4,0%
Cc1cccc(Cn2ccn3c(=O)cc(N4CCOCC4)nc23)c1 [GSK2297542],%Inh,PKMYT1,16%
same,%Inh,PKN1,0%
same,%Inh,PKN2,0%
same,%Inh,PLK1,14%
same,%Inh,PLK2,0%
same,%Inh,PLK3,0%
same,%Inh,PLK4,0%
same,%Inh,PRKCD,9%
same,%Inh,PRKCE,2%
same,%Inh,PRKCH,31%
same,%Inh,PRKCI,14%
same,%Inh,PRKCQ,28%
same,%Inh,PRKD1,13%
same,%Inh,PRKD2,7%
same,%Inh,PRKD3,24%
same,%Inh,PRKG1,0%
same,%Inh,PRKG2,9%
same,%Inh,PRKR,0%
same,%Inh,PRKX,23%
same,%Inh,PRP4,1%
Cc1ccc(C(=O)NCC(N)=O)cc1-n1c(C)cc(OCc2ccc(F)cc2F)c(Br)c1=O,%Inh,PKMYT1,22%
same,%Inh,PKN1,6%
same,%Inh,PKN2,0%
same,%Inh,PLK1,0%
same,%Inh,PLK2,0%
same,%Inh,PLK3,0%
same,%Inh,PLK4,0%
same,%Inh,PRKCD,33%
same,%Inh,PRKCE,2%
same,%Inh,PRKCH,1%
same,%Inh,PRKCI,36%
same,%Inh,PRKCQ,26%
same,%Inh,PRKD1,23%
same,%Inh,PRKD2,0%
same,%Inh,PRKD3,15%
same,%Inh,PRKG1,0%
same,%Inh,PRKG2,12%
same,%Inh,PRKR,0%
same,%Inh,PRKX,22%
same,%Inh,PRP4,0%
CCc1nc(-c2cccc(C)c2)c(-c2ccnc(NCc3ccccc3)c2)s1,%Inh,PKMYT1,5%
same,%Inh,PKN1,14%
same,%Inh,PKN2,0%
same,%Inh,PLK1,0%
same,%Inh,PLK2,7%
same,%Inh,PLK3,6%
same,%Inh,PLK4,0%
same,%Inh,PRKCD,16%
same,%Inh,PRKCE,0%
same,%Inh,PRKCH,0%
same,%Inh,PRKCI,0%
same,%Inh,PRKCQ,31%
same,%Inh,PRKD1,0%
same,%Inh,PRKD2,13%
same,%Inh,PRKD3,0%
same,%Inh,PRKG1,0%
same,%Inh,PRKG2,0%
same,%Inh,PRKR,0%
same,%Inh,PRKX,0%
same,%Inh,PRP4,6%
O=c1cc(N2CCOCC2)nc2n(Cc3cccc(C(F)(F)F)c3)ccn12 [GSK2297543],%Inh,PKMYT1,0%
same,%Inh,PKN1,29%
same,%Inh,PKN2,5%
same,%Inh,PLK1,3%
same,%Inh,PLK2,0%
same,%Inh,PLK3,0%
same,%Inh,PLK4,0%
same,%Inh,PRKCD,8%
same,%Inh,PRKCE,0%
same,%Inh,PRKCH,9%
same,%Inh,PRKCI,4%
same,%Inh,PRKCQ,8%
same,%Inh,PRKD1,0%
same,%Inh,PRKD2,1%
same,%Inh,PRKD3,0%
same,%Inh,PRKG1,27%
same,%Inh,PRKG2,0%
same,%Inh,PRKR,8%
same,%Inh,PRKX,0%
same,%Inh,PRP4,22%
CN1c2ccc(NCc3ccc(F)cc3)cc2-c2c(cnn2C)S1(=O)=O,%Inh,PKMYT1,0%
same,%Inh,PKN1,0%
same,%Inh,PKN2,0%
same,%Inh,PLK1,2%
same,%Inh,PLK2,0%
same,%Inh,PLK3,0%
same,%Inh,PLK4,0%
same,%Inh,PRKCD,0%
same,%Inh,PRKCE,23%
same,%Inh,PRKCH,0%
same,%Inh,PRKCI,29%
same,%Inh,PRKCQ,12%
same,%Inh,PRKD1,13%
same,%Inh,PRKD2,1%
same,%Inh,PRKD3,0%
same,%Inh,PRKG1,0%
same,%Inh,PRKG2,7%
same,%Inh,PRKR,0%
same,%Inh,PRKX,0%
same,%Inh,PRP4,33%
COc1ccc(COc2cc(-n3cnc4ccccc43)sc2C(N)=O)cc1 [GSK1024304],%Inh,PKMYT1,0%
same,%Inh,PKN1,0%
same,%Inh,PKN2,0%
same,%Inh,PLK1,97.4%
same,%Inh,PLK2,90%
same,%Inh,PLK3,86%
same,%Inh,PLK4,4%
same,%Inh,PRKCD,4%
same,%Inh,PRKCE,0%
same,%Inh,PRKCH,0%
same,%Inh,PRKCI,0%
same,%Inh,PRKCQ,32%
same,%Inh,PRKD1,0%
same,%Inh,PRKD2,24%
same,%Inh,PRKD3,3%
same,%Inh,PRKG1,0%
same,%Inh,PRKG2,0%
same,%Inh,PRKR,0%
same,%Inh,PRKX,10%
same,%Inh,PRP4,11%
Cc1nnc(-c2ccc(C)c(-c3ccc(C(=O)Nc4ccc(NS(C)(=O)=O)cc4)cc3)c2)o1 [GW702865],%Inh,PKMYT1,0%
same,%Inh,PKN1,28%
same,%Inh,PKN2,15%
same,%Inh,PLK1,0%
same,%Inh,PLK2,0%
same,%Inh,PLK3,7%
same,%Inh,PLK4,6%
same,%Inh,PRKCD,0%
same,%Inh,PRKCE,0%
same,%Inh,PRKCH,0%
same,%Inh,PRKCI,13%
same,%Inh,PRKCQ,0%
same,%Inh,PRKD1,0%
same,%Inh,PRKD2,0%
same,%Inh,PRKD3,17%
same,%Inh,PRKG1,7%
same,%Inh,PRKG2,10%
same,%Inh,PRKR,8%
same,%Inh,PRKX,0%
same,%Inh,PRP4,56%
COc1ccc(Nc2nccc(N3CCC(NC(=O)Nc4cc(C)ccc4C)C3)n2)cc1 (stereo not drawn) [GSK1379741],%Inh,PKMYT1,0%
same,%Inh,PKN1,0%
same,%Inh,PKN2,0%
same,%Inh,PLK1,0%
same,%Inh,PLK2,0%
same,%Inh,PLK3,0%
same,%Inh,PLK4,0%
same,%Inh,PRKCD,0%
same,%Inh,PRKCE,13%
same,%Inh,PRKCH,0%
same,%Inh,PRKCI,7%
same,%Inh,PRKCQ,22%
same,%Inh,PRKD1,0%
same,%Inh,PRKD2,0%
same,%Inh,PRKD3,4%
same,%Inh,PRKG1,0%
same,%Inh,PRKG2,0%
same,%Inh,PRKR,0%
same,%Inh,PRKX,6%
same,%Inh,PRP4,22%
Cl.Cl.Cl.Fc1ccc(-c2ncn(C3CCNCC3)c2-c2ccnc(Nc3ccccc3)n2)cc1 [SB-238039],%Inh,PKMYT1; 1 µM,0% and 1%
same,%Inh,PKN1; 1 µM,0% and 9%
same,%Inh,PKN2; 1 µM,0% and 24%
same,%Inh,PLK1; 1 µM,4% and 0%
same,%Inh,PLK2; 1 µM,6% and 0%
same,%Inh,PLK3; 1 µM,15% and 0%
same,%Inh,PLK4; 1 µM,7% and 26%
same,%Inh,PRKCD; 1 µM,66% and 28%
same,%Inh,PRKCE; 1 µM,69% and 29%
same,%Inh,PRKCH; 1 µM,58% and 19%
same,%Inh,PRKCI; 1 µM,53% and 34%
same,%Inh,PRKCQ; 1 µM,20% and 50%
same,%Inh,PRKD1; 1 µM,96.5% and 91.3%
same,%Inh,PRKD2; 1 µM,95.3% and 91.8%
same,%Inh,PRKD3; 1 µM,88% and 90.8%
same,%Inh,PRKG1; 1 µM,3% and 0%
same,%Inh,PRKG2; 1 µM,0% and 28%
same,%Inh,PRKR; 1 µM,0% and 3%
same,%Inh,PRKX,0%
same,%Inh,PRP4; 1 µM,32% and 0%
CCn1cnc2c(N)ncnc21 [GW345098],%Inh,PKMYT1,5%
same,%Inh,PKN1,20%
same,%Inh,PKN2,0%
same,%Inh,PLK1,0%
same,%Inh,PLK2,7%
same,%Inh,PLK3,18%
same,%Inh,PLK4,27%
same,%Inh,PRKCD,0%
same,%Inh,PRKCE,18%
same,%Inh,PRKCH,9%
same,%Inh,PRKCI,13%
same,%Inh,PRKCQ,0%
same,%Inh,PRKD1,9%
same,%Inh,PRKD2,0%
same,%Inh,PRKD3,23%
same,%Inh,PRKG1,13%
same,%Inh,PRKG2,0%
same,%Inh,PRKR,0%
same,%Inh,PRKX,0%
same,%Inh,PRP4,1%
CC(C)(CN)c1nc(-c2ccc(Cl)c(O)c2)c(-c2ccncc2)[nH]1.O=C(O)C(F)(F)F [SB-477794],%Inh,PKMYT1; 1 µM,28% and 26%
same,%Inh,PKN1; 1 µM,23% and 0%
same,%Inh,PKN2; 1 µM,0% and 21%
same,%Inh,PLK1; 1 µM,4% and 1%
same,%Inh,PLK2; 1 µM,0% and 15%
same,%Inh,PLK3,0%
same,%Inh,PLK4; 1 µM,5% and 0%
same,%Inh,PRKCD; 1 µM,78% and 87%
same,%Inh,PRKCE; 1 µM,96% and 96.3%
same,%Inh,PRKCH; 1 µM,92.9% and 94.1%
same,%Inh,PRKCI; 1 µM,97.5% and 97.8%
same,%Inh,PRKCQ; 1 µM,75% and 76%
same,%Inh,PRKD1; 1 µM,92.4% and 93.9%
same,%Inh,PRKD2; 1 µM,89% and 91.8%
same,%Inh,PRKD3,100%
same,%Inh,PRKG1; 1 µM,0% and 20%
same,%Inh,PRKG2; 1 µM,0% and 10%
same,%Inh,PRKR; 1 µM,0% and 12%
same,%Inh,PRKX; 1 µM,21% and 22%
same,%Inh,PRP4; 1 µM,69% and 33%
NCCNS(=O)(=O)c1ccc(-c2ccnc3[nH]ccc23)cc1 [GSK977617],%Inh,PKMYT1; 1 µM,5% and 0%
same,%Inh,PKN1; 1 µM,44% and 19%
same,%Inh,PKN2; 1 µM,66% and 50%
same,%Inh,PLK1; 1 µM,6% and 2%
same,%Inh,PLK2; 1 µM,10% and 0%
same,%Inh,PLK3,0%
same,%Inh,PLK4; 1 µM,26% and 24%
same,%Inh,PRKCD; 1 µM,97.7% and 95.2%
same,%Inh,PRKCE; 1 µM,96.8% and 68%
same,%Inh,PRKCH; 1 µM,95% and 91%
same,%Inh,PRKCI; 1 µM,56% and 47%
same,%Inh,PRKCQ; 1 µM,86% and 70%
same,%Inh,PRKD1; 1 µM,49% and 33%
same,%Inh,PRKD2; 1 µM,51% and 23%
same,%Inh,PRKD3; 1 µM,45% and 33%
same,%Inh,PRKG1; 1 µM,97.6% and 96.7%
same,%Inh,PRKG2; 1 µM,98.6% and 98%
same,%Inh,PRKR; 1 µM,52% and 42%
same,%Inh,PRKX; 1 µM,94.7% and 92.2%
same,%Inh,PRP4; 1 µM,28% and 20%
